Screening results: PubChem, National Center for Advancing Translational Sciences (NCATS)
Most compounds without a hit are left out; they make up all but 11% or so of the library.
PNC inhibitor – inhibitors of perinucleolar compartment assembly; PC3M PTB-GFP, PNC prevalence imaging, 16 h; stronger effect = lower value; activity change (PNC), negative = inhibition, % at 10 µM; 140,000 tested, 3.1% active; AID 2417;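 active = readout at or below -70, meaning at least 70% loss of cells showing the perinucleolar compartment, a nuclear body marking cancer cells; inconclusive = readout between -30 and a set limit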;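 also: plate controls were DMSO wells for no effect and camptothecin positive control wells for full effect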
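Compounds are pinned in duplicate onto adhered PC3M cells stably expressing GFP-tagged PTB and incubated 16 h at 37 C. Cells are then fixed, nuclei stained with Hoechst, and PNC-positive cells counted.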
ALDH1A1 block – blocks purified human ALDH1A1 activity; P00352; Purified ALDH1A1, NADH fluorescence, propionaldehyde substrate; Potency, µM (top dose mostly 75.3 µM), without a hit: at the top dose activity, negative = inhibition, hits mostly inhibitors; 220,000 tested, 7.3% active;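 also: potency is read from the fitted curve at half-maximal effect; plate controls were no enzyme wells and a reference inhibitor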
HPGD inh – blocks human HPGD enzyme activity; P15428; AID 894; purified HPGD, NADH fluorescence kinetic, PGE2 substrate; Potency, µM, for inactives: at the top dose activity change, negative = inhibition, usual class: inhibitors; 150,000 tested, 4.3% active; also: potency is read from the fitted curve at half-maximal effect
Target sequence (P15428 whole entry, looked up): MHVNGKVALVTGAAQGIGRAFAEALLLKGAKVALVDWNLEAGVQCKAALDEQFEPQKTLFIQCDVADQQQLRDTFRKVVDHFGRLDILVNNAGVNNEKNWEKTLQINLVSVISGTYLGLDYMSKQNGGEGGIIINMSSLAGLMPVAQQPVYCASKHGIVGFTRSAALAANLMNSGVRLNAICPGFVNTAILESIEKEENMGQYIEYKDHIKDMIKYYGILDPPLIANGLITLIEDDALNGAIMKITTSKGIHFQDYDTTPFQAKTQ
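20 nM HPGD preincubated 15 min at room temperature with compound in 50 mM Tris-HCl pH 8, 0.01% Tween 20. Started with 1 mM NAD+ and 30 uM prostaglandin E2; NADH fluorescence (360/450 nm) read 5 times over 30-s intervals, last minus first.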
* marks the source's active call; other numbers are inactive results; i = inactive; ? = inconclusive; . = no result shown; [ ] = another dose, or the depositor's remark. Unless noted, calls follow the shape of the dose curve; as a rule, active = well fitted inhibition curve with a large enough effect (not every such curve was filed as active); inconclusive = small, poorly fitted or top-dose-only effect, or another doubt; inactive = no such curve, though single readings can be large or run the other way. Unless noted, % is scaled to controls: 0 for no effect and ±100 for the full control effect.

SMILES	PNC inhibitor	ALDH1A1 block	HPGD inh
O=C1C(c2ccncc2)=C(O)c2ccccc21	?	?	-19%
CCn1c(-c2csc(-c3ccccc3)n2)n[nH]c1=S	-12	?	?
CC(C)c1nnc(NC(=O)C2c3ccccc3Oc3ccccc32)s1	-21	?	-7%
CCOC(=O)c1cc(=O)[nH]c2ccccc12	.	0%	.
Cc1ccc(Cn2ncc(Cl)c(Cl)c2=O)cc1	-105*	25µM*	-8%
O=C(CSc1ccc2ccccc2c1)NCCc1ccc(O)c(O)c1	.	25µM*	.
Cc1ccc(C)c2[nH]c(=O)c(CCNC(=O)c3ccc(S(=O)(=O)N(C)C)cc3)cc12	-5	22µM*	-5%
Cc1ccc(Sc2ccc(/C=N/O)cc2[N+](=O)[O-])cc1	0	3%	-15%
BrC(=C\c1ccccc1)/C=N/N1CCN(c2ccccn2)CC1	23	?	-16%
Cc1ccc(-c2noc(CSc3nnc(Cc4ccccc4)n3-c3cccc(C)c3)n2)cc1	?	-11%	-13%
Cc1cccc(C)c1NC(=O)CSc1nnc(-c2ccoc2C)n1C	?	-1%	-17%
Cc1ccc(S(=O)(=O)NC(CC(=O)N2CCOCC2)c2ccco2)cc1 (centres undefined)	-91*	13µM*	-10%
O=C(CCC(=O)OCC(=O)c1ccc(Br)cc1)Nc1ccc(Br)c2cccnc12	-17	3%	?
COc1cc(OC)c(C(=O)CCCN2CCCC2)c(OC)c1	-22	-8%	-5%
COCC(C)n1c(C)cc(C(=O)COC(=O)c2c(NC(C)=O)sc(C)c2C)c1C (centres undefined)	-28	?	-16%
COC(=O)c1ccc(C(/C=C/[C@@H](C)C(=O)NCc2cc(C)n(C)n2)NC(=O)OCc2ccccc2)cc1 (some centres undefined)	.	?	-17%
Cc1ccc2nc(NC(=O)c3ccc4ncsc4c3)sc2c1	31	?	?
Cc1cc(-c2ccc(N=Nc3ccc4c(S(=O)(=O)O)cc(S(=O)(=O)O)c(N)c4c3O)c(C)c2)ccc1N=Nc1ccc2c(S(=O)(=O)O)cc(S(=O)(=O)O)c(N)c2c1O	.	?	5µM*
CCNc1ccc(S(=O)(=O)N(C)C)cc1NCC(=O)Nc1ccccc1Br	.	25µM*	.
COc1ccc(/C=N/NC(=O)CCC(=O)Nc2ccccc2)cc1OC	?	12%	-8%
Nc1cccc(S(=O)(=O)O)c1	.	?	-11%
COC(=O)c1ccc(COn2c(=O)c(C)[n+]([O-])c3ccccc32)cc1	39	?	-13%
Cc1ccc(-c2n[nH]c(=S)n2/N=C/c2ccncc2)cc1	.	5%	.
COC(=O)CCC(=O)OC1(C)C(=O)C2=CN(Cc3ccc(OC)cc3)C(c3ccc(OC)cc3)=CC2=C(Br)C1=O (centres undefined)	.	3.2µM*	-12%
CC(=O)Nc1nonc1-n1nnc(C(=O)NCc2ccccc2)c1C	?	11µM*	?
SMILES	PNC inhibitor	ALDH1A1 block	HPGD inh
CCCCC[C@H](O)/C=C/C=C/C=C/[C@@H](O)C/C=C\CCCC(=O)O	.	4%	-8%
Cc1ccc(CNC(=O)CCSCCC(=O)NCc2ccc(C)cc2)cc1	53	4%	-6%
N#Cc1c(NC(=O)CSc2ncc(-c3ccccc3)n2CC2CCCO2)sc2c1CCCC2 (centres undefined)	-23	?	-14%
O=C(Cn1cncn1)NCCC(c1ccccc1)c1ccccc1	.	14%	.
CC(=O)Nc1ccc(/C(C)=N/NC(=O)c2ccc(F)cc2)cc1	-18	1%	-8%
O=C(c1ccccc1Oc1ccccc1)N1CCN(c2ccccc2F)CC1	-24	-8%	-3%
Cn1c(=O)c2c(c3ccccc31)OC(C)(C)CC2	-4	14%	?
C/C(=N\N=C(N)N)c1ccc(C)c(C)c1	.	1%	.
Cc1ncoc1C(=O)N1CCCC(C(=O)c2cccc(OC(C)C)c2)C1 (centres undefined)	.	25µM*	.
O=C(Nc1cccnc1)c1c(F)c(F)c(F)c(F)c1F	-107*	3%	-6%
O=C(CCl)N(C/C=C/c1ccccc1)c1ccc2c(c1)OCCO2	.	0.79µM*	.
O=C1C2C(C(=O)N1/N=C/c1cc([N+](=O)[O-])c(O)cc1O)C1C=CC2C12CC2 (centres undefined)	.	-94%	.
O=[n+]1cc(-c2cccc3ccccc23)n([O-])c2c1CCC2	6	-1%	-15%
CC(=O)c1cccc(N/C=C\C(=O)c2ccc(C)cc2)c1	32	?	-23%
CCCCCCCCCCS(=O)(=O)N/N=C/c1ccc(O)cc1	-3	13µM*	-25%
O=C(CN1CC(c2ccccc2)CC1=O)N/N=C/c1cc(Br)ccc1O (centres undefined)	57	25µM*	?
CO/N=C/NC(=O)N1OC[C@@H]2COc3ccc4ccccc4c3[C@@H]21	7	-2%	-8%
CCN(CC)S(=O)(=O)c1ccc(C(=O)OCn2nnc3ccccc3c2=O)cc1	?	0%	-3%
Cc1nn(CC(=O)NCc2cc3ccccc3[nH]2)c(C)c1[N+](=O)[O-]	?	?	-6%
C=CCn1c(SCC(=O)N2CCN(c3ccc(F)cc3)CC2)nnc1-c1cccs1	-96*	?	-11%
CCOC(=O)CCC(=O)N(CCN(C(=O)CCC(=O)OCC)c1ccccc1)c1ccccc1	30	2%	0%
C#CC1(O)CC(C)N(C)C(C)C1 (centres undefined)	-91*	?	-5%
Cc1cc(C)c2c(-n3cccc3)c(C(=O)NNS(=O)(=O)c3ccc(Br)cc3)sc2n1	35	0.089µM*	-4%
O=c1[nH]c2c(s1)C(c1ccc(O)cc1)C1C3CCC(C3)C1S2 (centres undefined)	?	11µM*	?
CC(=O)Nc1ccc(OCC(O)CN2C(C)(C)CC(O)CC2(C)C)cc1 (centres undefined)	?	4%	1%
SMILES	PNC inhibitor	ALDH1A1 block	HPGD inh
O=C(Nc1nnc(SCc2ccc(F)cc2)s1)c1ccccn1	.	-2%	.
COC(=O)c1ccc(NC(=O)CN2C(=O)CSC2=O)cc1	3	-12%	?
Cc1cc(C)cc(N=Cc2ccc([N+](=O)[O-])s2)c1	39	?	-10%
Cc1cc(Br)ccc1OCCn1ccnc1	17	-3%	-13%
CC1=CC(=O)OC1Cc1ccc2ccccc2n1 (centres undefined)	.	?	-29%
CCC/C(=N\NC(=O)CNC(=O)/C=C/c1ccco1)c1ccccc1	52	-6%	-23%
Cc1ccc(C)c(/C(O)=C2\C(=O)C(=O)N(CCCn3ccnc3)C2c2ccncc2)c1 (centres undefined)	24	?	28µM*
C/C(=N\NC(=O)c1ccccc1NC(=O)c1ccc(Cl)cc1)c1ccncc1	.	0%	.
CC1CCCCC1NC(=O)Cn1ncc2ccccc21 (centres undefined)	16	6%	-6%
O=C(c1ccco1)N1CCN(C/C=C/c2ccccc2)CC1	18	?	.
CCn1c(CCNC(=O)c2cccs2)n[nH]c1=S	-19	-9%	-7%
O=C(Nc1cccc(F)c1)N1CCC2(CC1)CCN(C(=O)c1ccco1)CC2	.	1%	-4%
O=C(CSc1ncn[nH]1)Nc1cc(S(=O)(=O)N2CCCC2)ccc1Cl	.	16µM*	.
COc1ccc(C2CC(c3ccc([N+](=O)[O-])cc3)=NN2C(=O)c2ccccc2)cc1OC (centres undefined)	.	4%	.
Cc1ccc(C)n1-n1cnc2scc(-c3cccs3)c2c1=O	-5	?	-5%
CCc1cccc(CC)c1NC(=S)NCC(c1cccnc1)N1CCOCC1 (centres undefined)	38	-9%	-1%
CCOc1ccccc1NC(=O)CCN1CCN(S(=O)(=O)c2ccc(Br)cc2)CC1	-107*	-8%	-14%
